# Source: PubChem BioAssay AID624297 (National Center for Advancing Translational Sciences (NCATS), 2012)
# The whole screen tested about 340,000 compounds, of which about 6,200 (1.8%) were called active. About 10% were inconclusive and are not listed. The entries come from a sample that favours actives as a whole. Values without a mark were called inactive. Calls come from the whole dose curve; as a rule, active = well fitted activation curve with a large enough effect; inconclusive = small, poorly fitted or top-dose-only effect; inactive = no such curve, though single readings can be large or run the other way.
# Assay: A quantitative high throughput screen for small molecules that induce DNA re-replication in SW480 colon adenocarcinoma cells. For re-replication activation: % of control where 0% means no effect. Note: nearly all actives have a fitted effect of over 55% in size.
# Settings: Hoechst DNA content imaging, 48 h; series mostly up to 46.1 µM; re-replication activation: at the top concentration
# How it was run: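 DNA re-replication was detected as more nuclei of elevated Hoechst intensity after 48 hr exposure to compound (23 nL pinned per well of 250 cells).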
# Potency is the fitted concentration of half-maximal effect.
Compound,re-replication activation,Potency
CC(C)(C)NS(=O)(=O)NC(=O)C1=C(N2CCCC2)COC1=O,-8.73%,
O=C(NOCc1ccccc1)c1cccc([N+](=O)[O-])c1,-38.1%,
NS(=O)(=O)c1ccc(CCNc2nc(C(F)(F)F)nc3ccccc23)cc1,-3.72%,
COc1ccc(OC)c2c(N)c(C#N)c(C(F)(F)C(F)(F)F)nc12,-1.2%,
O=C(NNC(=O)c1ccc(Cl)nc1)c1ccc(Br)cc1,-27.2%,
COc1ccc(C(CNC(=O)COc2ccccc2OC)N2CCCCC2)cc1 (centres undefined),-22.2%,
Cc1ccc(NC(=O)c2c(NC(=O)CCC(=O)O)sc3c2CCCCC3)cc1,-11.6%,
CC(=O)c1cccc(-c2ccc(CN3C(CC(C)C)C(=O)N(Cc4cn(CC5CCCCC5)nn4)CCS3(=O)=O)cc2)c1 (centres undefined),-0.514%,
CCN1CCN(c2cc3nc(C)n(Cc4ccccc4)c(=O)c3cc2NC(=O)c2ccccc2F)CC1,,8.2 µM (active)
CCOc1ccc(S(=O)(=O)NCCSc2ccccc2)cc1,-0.257%,
COc1cc(NC(=O)c2[nH]cnc2C(N)=O)cc(C(=O)Nc2cccc(C(F)(F)F)c2)c1,-13.5%,
COC(=O)c1cc(N2CCNCC2)nc2ccccc12,,10.3 µM (active)
CCNC(=O)c1ccc(OCC(=O)Nc2ccc(F)cc2)c(OC)c1,-4.04%,
COc1ccc(-c2nnc(-c3ccc4ccccc4c3)o2)cc1,-7.64%,
C[C@@H]1NS(=O)(=O)c2cc(Cl)ccc2O[C@@H]1c1ccccc1,7.03%,
Cc1ccc(CCNC(=O)c2ccc3nc4ccccc4c(=O)n3c2)cc1,0.89%,
C/C(=N\Nc1cccc(C(=O)O)c1)c1ccc2c(c1)Nc1ccccc1S2,,8.2 µM (active)
COc1cc(OC)cc(-c2c(C#Cc3ccsc3)c3cc(-c4ccc(OC)cc4F)ccc3n2C)c1,23.7%,
C=CCn1c(C)cc(C2=NNC(=NCC)SC2)c1C,1.88%,
O=S(=O)(NCc1ccc(Cl)cc1Cl)c1cccs1,0.858%,
Cc1ccccc1OC/C(O)=C(\C#N)c1nc2ccccc2[nH]1,10.2%,
CNC[C@@H]1Oc2c(NS(C)(=O)=O)cccc2C(=O)N([C@@H](C)CO)C[C@H]1C,-6.99%,
O=C(NC(Nc1nc2ccc([N+](=O)[O-])cc2s1)(C(F)(F)F)C(F)(F)F)c1ccccc1,,20.6 µM (active)
O=C(OCCOc1ccccc1Cl)c1cc(S(=O)(=O)N2CCCCC2)ccc1N1CCOCC1,-2.46%,
CC(OC(=O)c1ccc([N+](=O)[O-])cc1)C(=O)NCC1CCCCC1 (centres undefined),-0.927%,

Compound,re-replication activation,Potency
COc1ccc(C(=O)OCc2cc(=O)n3ccsc3n2)cc1F,-5.06%,
O=C(CSc1cccc2cccnc12)N/N=C/c1cccnc1,,7.31 µM (active)
C#CCOCCOCCOCCNc1nc(N2CCN(C(=O)[C@H](CO)n3cc([C@@H](N)C(C)C)nn3)CC2)nc(N2CCN(C(=O)[C@H](CCC(=O)O)n3cc([C@@H](N)[C@H](C)CC)nn3)CC2)n1,-0.653%,
COc1ccc2c(c1)c(=Cc1ccc(N(C)C)cc1)c1cc(-c3ccccc3)[n+](C)n12,-3.87%,
Cc1ccc(S(=O)(=O)Cc2cc(-c3ccc(Cl)cc3)no2)cc1,22.8%,
Oc1ccc(Cl)c2c1CCC2,0.638%,
COc1cc2[nH]c(=O)n(Cc3ccc(C(=O)NC4CCN(Cc5ccccc5)CC4)cc3)c(=O)c2cc1OC,0.862%,
COc1ccc(CNC(=O)CN2C(=O)c3ccccc3S2(=O)=O)cc1,-3.49%,
Cn1ncc(Br)c1C(=O)NCc1cccs1,-6.4%,
CC(CN1CCCCC1)c1ccccc1 (centres undefined),,5.8 µM (active)
N#Cc1c(N)n(CCOC(=O)c2ccc(Cl)cc2)c2nc3ccccc3nc12,,20.6 µM (active)
CCN(CC)C(=O)[C@H]1CC(CC(=O)NCc2ccco2)C(=O)N2CCc3c([nH]c4ccccc34)[C@]12C (some centres undefined),0.301%,
COc1ccc2sc(-c3ccc(S(C)(=O)=O)cc3)c(C#Cc3cncn3C)c2c1,,5.8 µM (active)
COc1ccc(Cn2c(=S)[nH]c3cc(C(=O)NCCCN4CCOCC4)ccc3c2=O)cc1,-8.9%,
Cc1nc2ccc(N)nc2nc1C,-4.85%,
CC[C@]1(C(=O)OC)[C@H]2C(=O)N(Cc3ccccc3)C(=O)[C@H]2[C@H]2CN=C(SCc3ccccc3)N21,-6.22%,
Cc1cccn2c(=O)c3cc(C(=O)NCCN4CCOCC4)c(=N)n(Cc4cccnc4)c3nc12,,4.11 µM (active)
CCCCCCSc1ccc([C@@H]2[C@H]3C(=O)N(CC)C(=O)[C@H]3[C@]3(C(=O)OC)CCCCN23)cc1,10.7%,
O=C(NCc1ccc2c(c1)OCO2)c1cc(F)c(F)cc1Cl,0.16%,
CSCCC(NC(=O)c1ccccc1)C(=O)N1CCN(Cc2ccc(Cl)cc2)CC1 (centres undefined),-284%,
O=C(NCCc1ccccc1)c1c[nH]c2ccc(F)cc2c1=O,2.52%,
CC(NC(=O)COC(=O)CCC(=O)c1ccc(Cl)cc1)c1ccccc1 (centres undefined),-6.09%,
Cc1ccc(C2=Nc3c(ccc4ccccc34)C(c3ccncc3)=NN2)cc1,,18.4 µM (active)
COc1ccccc1NC1=NC(c2ccc(Cl)cc2)N=C(N)N1 (centres undefined),,20.6 µM (active)
Cc1cc(NC(=O)COC(=O)/C=C/c2ccc(C)o2)no1,-11%,

Compound,re-replication activation,Potency
O=C(CNS(=O)(=O)c1ccc2c(c1)OCCCO2)N1CCN(c2ccc(F)cc2)CC1,1.14%,
CN(C)/C=C/C(=O)c1cnc2sccn2c1=O,-1.67%,
COc1cccc(C(=O)Nc2ccc(N3CCN(C(=O)c4ccco4)CC3)cc2)c1,,18.4 µM (active)
COc1ccc(-c2c(C)cc3oc(=O)cc(-c4ccccc4)c3c2C)cc1OC,14.2%,
COc1ccc(NC(=O)CN(C)C(=O)c2cccc(S(=O)(=O)N3CCN(c4ccccc4)CC3)c2)cc1,-64.6%,
Cc1c(Cl)cnc(NC(=O)COC(=O)C2CCCC2)c1Cl,-5.78%,
COc1ccc(OC)c(NC(=O)c2sc3nc(C)cc(C)c3c2N)c1,,9.2 µM (active)
COC1=CC(=O)OC(c2ccc(OC)cc2)C1 (centres undefined),-1.64%,
CC[C@]12c3[nH]c4cc(CCC(=O)N(C)C)ccc4c3CCN1C(=O)[C@@H](CC(=O)NCCCN(C)C)C[C@@H]2C(=O)N1CCN(C(=O)c2ccco2)CC1,20.5%,
CCN(CC)c1ccc(C(=O)N/N=C/c2ccc(N3CCOCC3)cc2)cc1,,18.4 µM (active)
CN(C(=O)c1cccc(NC(=O)Cc2ccc([N+](=O)[O-])cc2)c1)C1CCC1,-7.23%,
Cc1cc(C)nc(SCC(=O)N(C)C)n1,-6.02%,
COc1ccc(/C=C2\CCc3ccccc3C2=O)c(OC)c1OC,3.39%,
O=C(Nc1ccc2ccccc2c1[N+](=O)[O-])c1ccccc1,-2.97%,
Cc1ccsc1C(=O)N/N=C/c1ccc([N+](=O)[O-])cc1,-5%,
Nc1nnc2c(C(F)(F)F)nc3ccccc3n12,6.87%,
C=CCC[C@H](Cc1ccc(F)cc1)C(=O)OC[C@H](C)NC(=O)[C@H](CC=C)CC(=O)N(CCO)Cc1ccccc1,11.5%,
O=c1ccn([C@@H]2O[C@H](CNS(=O)(=O)c3cc4ccccc4s3)[C@@H](O)[C@H]2O)c(=O)[nH]1,-34%,
O=C(COc1ccccc1F)NNC(=O)c1cc(Br)ccc1Cl,6.76%,
CC(C)Cn1cnc2c(SCc3ccc(Cl)cc3)nc(N)nc21,-9.4%,
COc1cccc(NC(=O)COc2cccnc2[N+](=O)[O-])c1,3.79%,
Cc1ccnc(NC(=O)c2ccoc2C)c1,1.1%,
C=CCn1c(SCC(=O)NCCCO)nc2sc3c(c2c1=O)CCC3,-40.9%,
Cc1ccc(S(=O)(=O)N2CCN(C(=O)CN3C(=O)NC(C)(c4ccc(Cl)cc4)C3=O)CC2)c(C)c1 (centres undefined),9.81%,
O=C(CSc1cccc[n+]1[O-])c1ccc(Cl)cc1,9.54%,

Compound,re-replication activation,Potency
CC1=C(C)CC(C(=O)NNC(=O)c2csc3c2CCC(C(C)(C)C)C3)C(C(=O)O)C1 (centres undefined),,29.1 µM (active)
CCOc1ccc(/C=C(/C#N)c2nnc(N3CCOCC3)n2-c2ccccc2)cc1OC,-2.36%,
COc1ccc(CNC(=O)COC(=O)C(CCSC)N2C(=O)c3ccccc3C2=O)cc1 (centres undefined),9.91%,
Cc1cc(C)c(C=NNc2nc3c([nH]2)c(=O)n(C)c(=O)n3C)c(C)c1,19.5%,
O=C(Nc1nnc(Cc2ccc(Cl)cc2)s1)c1cccnc1,,18.4 µM (active)
O=C(NCCN1CCOCC1)c1ccc2c(c1)N(Cc1ccc(Cl)cc1)CCS2,-2.43%,
COc1ccc(C)cc1S(=O)(=O)N(CC(=O)Nc1cccc([N+](=O)[O-])c1)c1ccc(C)cc1,-5.43%,
Cn1c(=S)sc2ccc3ccccc3c21,-4.54%,
O=C(NCCc1ccccc1)c1cccc(NC(=O)c2ccccc2)c1,-30.1%,
Cc1ccc(C(C(=O)NCC2CCCO2)N(C(=O)c2snc(C(N)=O)c2N)c2ccc(C(C)C)cc2)o1 (centres undefined),,18.4 µM (active)
COc1ccccc1N(CC(=O)Nc1c(C)n(C)n(-c2ccccc2)c1=O)S(=O)(=O)c1ccccc1,-8.42%,
CCCSC(=S)NC1CCS(=O)(=O)C1 (centres undefined),,16.4 µM (active)
CCC(CO)Oc1cc(NCc2ccccc2)c2ncn(C3CCCC3)c2c1 (centres undefined),5.67%,
COC(=O)C1=C(C)N(C)C(=S)NC1c1ccccc1 (centres undefined),4.94%,
CC(=O)Nc1ccc(NC(=O)COC(=O)C2CCC(C(C)(C)C)CC2)cc1 (centres undefined),-11.3%,
COc1ccc(-c2cn(-c3ccc(OC)cc3)c(=S)[nH]2)cc1,-2.03%,
CCCn1nc(NS(=O)(=O)c2ccc(F)cc2)c2cc3ccccc3nc21,-3.49%,
CC(=O)c1ccc2c(c1)c1ccccc1n2CC(C)C,-4.69%,
COc1ccc(CNC(=O)C[C@H]2C[C@H](C(=O)N3CCOCC3)[C@@]3(CCC4CCCC4)c4[nH]c5ccc(Cl)cc5c4CCN3C2=O)cc1OC,25.9%,
COCC(C)n1c(SCC(=O)NC2CCCCC2C)nc2ccccc2c1=O (centres undefined),3.05%,
CCn1c(=S)[nH]c2cc(S(=O)(=O)N3CCOCC3)ccc21,-6.64%,
Cc1ccccc1NC(=O)c1cc(S(=O)(=O)Nc2cccc(C(=O)O)c2)ccc1Cl,-6.95%,
CCN1CCC(O)(/C=C/c2ccc(C)cc2)C(C(=O)/C=C/c2ccc(C)cc2)C1 (centres undefined),-1.86%,
O=C(N/N=C/c1ccccc1O)C1CCCC1,,4.61 µM (active)
